Test results reported in ChEMBL document CHEMBL4888484, “Replenishing the malaria drug discovery pipeline: Screening and hit evaluation of the MMV Hit Generation Library 1 (HGL1) against asexual blood stage Plasmodium falciparum ,using a nano luciferase reporter read-out” (2022).
The campaign covered roughly 4,800 compounds. About 420 (8.8%) showed an effect of 50% or more. This is one part of a sample in which strong results are shown more often than they occur.

What follows are compounds tested on Plasmodium falciparum (assay: Confirmatory screen in NF54 nanoGlo assay, in single point, at 2uM, 72h). Details: timepoint 72 hour.
Assay type: functional, Erythrocyte

Structure (SMILES) | % Inhibition [%]
CC1CN2CCCC2CN1C(=O)c1cc(C2CC2)on1 (centres undefined) | -17
Cc1cc(C(F)(F)F)c2c(C(N)=O)cn(C(C)(C)C)c2n1 | 2
Clc1cccc(CCN[C@H]2CCOC3(CCOCC3)C2)c1 | 7
CC(Cc1ccccc1)NC1CN2CCC1CC2 (centres undefined) | 1
O=C1N[C@](c2ccccc2)(C(F)(F)F)c2ccc3ccccc3c2O1 | 5
Nc1ccc(N2CCN3CCC[C@H]3C2)cc1 | 8
CC(C)c1nc(CC(=O)N2CCN(Cc3nnc4n3CCCCC4)CC2)cs1 | -12
CCC1(CC)C(=O)N(CN2CCCC2=O)C(=O)N(CN2CCCC2=O)C1=O | -17
CC(C)N1CCN(c2nc3nc[nH]c(=O)c3s2)CC1 | 4
C[N+]12CCC(CC1)[C@@H](C(O)(c1cccc(Cl)c1)c1cccc(Cl)c1)C2 | 24
CC1CCNC(=O)C1NC(=O)Nc1ccc(C#N)c(C(F)(F)F)c1 (centres undefined) | 8
Clc1ccc(C2CC(c3cccnc3)Nc3nnnn32)cc1 (centres undefined) | -10
CN1CCN(CCO[C@@H](c2cccc(Cl)c2)c2ccccc2Cl)CC1 | 0
CN1CC[C@]2(CCN(c3ccnc4ccsc34)C2)C1 | 99
c1cc(-n2cnnn2)ccc1N[C@H]1CN2CCC1CC2 | -14
CCOc1ccccc1N1C(=O)NC(=O)[C@@]2(Cc3cc(C)ccc3N(C)C2)C1=O | -10
Cc1cc(C(=O)NC2CC(C)n3ccnc32)nn1C(C)C (centres undefined) | 58
CCCCC1(CCCC)C(=O)NC(=Nc2ccc(C)cc2)NC1=O | -18
COc1cc(=O)c(C(=O)N2CCC3(CC2)OCCO3)nn1-c1ccc(C)cc1 | -5
Cc1cccc(CN(C)C)c1OC(=O)N(C)C | -9
O=C1N(c2ccccc2)C(=O)C2(Cc3cc(C(F)(F)F)ccc3N3CCC(c4ccccc4)CC32)C(=O)N1c1ccccc1 (centres undefined) | 4
C=CCCC(CN1C[C@H]2CC=CC[C@H]2C1)Oc1ncc(F)cn1 (some centres undefined) | 77
Cn1nc(OC(=O)Nc2ccccc2)cc1C(F)(F)F | 6
O=C1CO[C@H]2CCN(Cc3cn4ccc(Br)cc4n3)C[C@@H]2N1 | 1
COc1cccc(CNC(=O)N2CC[C@@H]3CCN(C)C[C@@H]32)n1 | -2
Cc1cc(=O)c(OCC(=O)N2CCN([C@@H](c3ccccc3)c3ccc(Cl)cc3)CC2)c[nH]1 | 63
CC[C@H]1C[N@@]2CC[C@H]1C[C@@H]2COC(=O)Nc1ccc(C(C)(C)C)cc1 | 4
Cc1ccc(NC(=O)N2CCC(=O)CC2)cc1Br | -4
CCN(CC)CCC1C(=O)N(c2ccccc2)C(=O)N(c2ccccc2)C1=O | 4
